Laboratory results taken from the antibiotic and cytotoxicity screens of Wong et al. (2023).
The whole screen tested about 39,000 compounds, of which about 3,300 (8.5%) were called active. For the sample, actives were picked, then their nearest neighbours and some compounds at random.

These compounds were tested on HepG2 (assay: cytotoxicity call (relative viability < 0.9)). Conditions: 10 µM.

Structure (SMILES)	cytotoxicity call
C=CC(C1=CC(=O)C(OC)=CC1=O)c1ccccc1 (stereo not drawn)	active
CC(C)NC(=O)Nc1ccc2c(c1)C(=O)N([C@H](C)CO)C[C@@H](C)[C@H](CN(C)S(C)(=O)=O)OCCCC[C@H](C)O2	inactive
NC(=O)NCC#Cc1ccc2c(c1)[C@]1(C(=O)N2)[C@H](C(=O)N2CCN(c3ncccn3)CC2)[C@H]2C(=O)O[C@H](c3ccccc3)[C@H](c3ccccc3)N2[C@@H]1c1ccccc1OCCO	inactive
Cc1ccc(S(=O)(=O)Nc2ccc3c(c2)C(=O)N([C@H](C)CO)C[C@@H](C)[C@@H](CN(C)Cc2ccc(Cl)c(Cl)c2)O3)cc1	active
C[C@@H]1CCCCO[C@@H](CN(C)S(=O)(=O)c2ccc(Cl)cc2)[C@H](C)CN([C@H](C)CO)C(=O)c2cc(NS(=O)(=O)c3ccc(Cl)cc3)ccc2O1	active
COc1cc2ccnc(CCCN)c2cc1OC	inactive
C[C@@H]1CCCCO[C@H](CN(C)Cc2ccc3c(c2)OCO3)[C@H](C)CN([C@H](C)CO)C(=O)c2cc(NC(=O)Nc3cccc4ccccc34)ccc2O1	inactive
Cc1cc(C(=O)Nc2cccc3c2O[C@@H](CN(C)C(=O)Nc2ccc4c(c2)OCO4)[C@H](C)CN([C@H](C)CO)C3=O)n(C)n1	inactive
COc1ccc(CN(C)C[C@@H]2OCCCC[C@@H](C)Oc3ccc(NC(=O)Nc4ccc(C(F)(F)F)cc4)cc3C(=O)N([C@H](C)CO)C[C@@H]2C)cc1	active
C[C@@H]1CN([C@@H](C)CO)C(=O)Cc2cc(NS(=O)(=O)c3cn(C)cn3)ccc2O[C@@H]1CN(C)Cc1ccc(C(=O)O)cc1	inactive
CC(C)CC#Cc1cnc2c(c1)C(=O)N([C@H](C)CO)C[C@@H](C)[C@H](CN(C)S(=O)(=O)c1cccs1)O2	inactive
O=C(C[C@@H]1CC[C@H]2[C@@H](COC[C@@H](O)CN2C(=O)c2ccccn2)O1)NC1CCC1	inactive
C[C@H](CO)N1C[C@H](C)[C@@H](CN(C)Cc2ccc(Cl)c(Cl)c2)Oc2ccc(NC(=O)Nc3ccccc3)cc2CC1=O	inactive
Cc1ccc([C@@H](N)c2ccncc2)cc1	inactive
C[C@@H]1CN([C@H](C)CO)C(=O)Cc2cc(NS(C)(=O)=O)ccc2O[C@@H]1CN(C)S(=O)(=O)c1cn(C)cn1	inactive
NCc1ccc(S(=O)(=O)N2CCOCC2)cc1	inactive
